Measured values published in PubChem BioAssay (EPA / NIEHS).
Activity calls are given as the source filed them. How the source made its calls: active means hit-call score of the fitted dose curve at least 0.9, where 1 is the maximum; inactive means score below 0.9.

Key:
Conditions in all cases: mRNA level, 48 h; actives raise or lower the signal
[1] = read-out: JUN Transcription Factor, JUN (gene 3725); experiment: LTEA_HepaRG_JUN: Life Technologies and Expression Analysis (LTEA) Assay for JUN Transcription Factor using HepaRG (AID 2283513)
Method in brief: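 Read-out is JUN transcript level by TaqMan qRT-PCR, normalized to ACTB, GAPDH and POLR2A, after 48 h chemical treatment of HepaRG cells. Concentration-response spanned eight half-log points up to 100 uM in 0.5% DMSO.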

[2] = read-out: Lipase C (LIPC), LIPC (gene 3990); experiment: LTEA_HepaRG_LIPC: Life Technologies and Expression Analysis (LTEA) Assay for Lipase C (LIPC) using HepaRG (AID 2283514)
Method in brief: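 HepaRG, 48 h exposure, 8-pt half-log series from 100 uM in 0.5% DMSO, duplicates. Readout: LIPC mRNA by Fluidigm qRT-PCR, housekeeping-normalized (ACTB/GAPDH/POLR2A). Gain or loss fitted bidirectionally against DMSO baseline.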

[3] = read-out: Lipoprotein lipase (LPL), LPL (gene 4023); experiment: LTEA_HepaRG_LPL: Life Technologies and Expression Analysis (LTEA) Assay for Lipoprotein lipase (LPL) using HepaRG (AID 2283515)
Method in brief: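 HepaRG, 48 h exposure, 8-pt half-log dilutions from 100 uM, 0.5% DMSO vehicle, duplicates; qRT-PCR (Fluidigm array) of LPL mRNA vs housekeeping genes; bidirectional curve fit relative to DMSO baseline.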

[4] = read-out: MicroRNA 122 (MIR122), gene 406906; experiment: LTEA_HepaRG_MIR122: Life Technologies and Expression Analysis (LTEA) Assay for MicroRNA 122 (MIR122) using HepaRG (AID 2283516); further: the transcript read is the microRNA miR-122
Method in brief: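 Human liver HepaRG cultures receive test chemicals for 48 h at eight half-log concentrations from 100 uM. Expression is quantified by qRT-PCR with ACTB/GAPDH/POLR2A normalization and fitted bidirectionally against 0.5% DMSO.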

[5] = read-out: matrix metalloproteinase-10 (MMP10), MMP10 (gene 4319); experiment: LTEA_HepaRG_MMP10: Life Technologies and Expression Analysis (LTEA) Assay for matrix metalloproteinase-10 (MMP10) using HepaRG (AID 2283517)
Method in brief: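 Transcript levels come from Fluidigm qRT-PCR normalized to three housekeeping genes, with curves fitted bidirectionally against 0.5% DMSO. Human HepaRG cells were dosed for 48 hours at concentrations up to 100 uM.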

MYC, MYC (gene 4609) = experiment: LTEA_HepaRG_MYC: Life Technologies and Expression Analysis (LTEA) Assay for MYC using HepaRG (AID 2283518)
Method in brief: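 qRT-PCR read-out of MYC transcript (Fluidigm TaqMan, housekeeping-normalized) after 48 h chemical exposure of HepaRG cells; eight concentrations, top 100 uM, half-log steps. Bidirectional curve fitting against 0.5% DMSO vehicle baseline.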

[6] = read-out: matrix metalloproteinase-3 (MMP3), MMP3 (gene 4314); experiment: LTEA_HepaRG_MMP3: Life Technologies and Expression Analysis (LTEA) Assay for matrix metalloproteinase-3 (MMP3) using HepaRG (AID 2283519)
Method in brief: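 qRT-PCR read-out of MMP3 mRNA (normalised to three housekeeping genes) in HepaRG liver cells after 48 h chemical exposure; 8-point half-log series, top 100 uM, 0.5% DMSO vehicle. Bidirectional curve fitting against DMSO baseline.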

[7] = read-out: Paternally Expressed 10 (PEG10), PEG10 (gene 23089); experiment: LTEA_HepaRG_PEG10: Life Technologies and Expression Analysis (LTEA) Assay for Paternally Expressed 10 (PEG10) using HepaRG (AID 2283520);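 on AC50: differentiated HepaRG human liver cells in serum-free induction medium with 0.5% DMSO; PEG10 transcript by qRT-PCR normalised to ACTB GAPDH and POLR2A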
Method in brief: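 Human HepaRG cultures are dosed for 48 h across an eight-point half-log series starting at 100 uM, with 0.5% DMSO as vehicle and baseline. Gain or loss of PEG10 transcript is measured by qRT-PCR and fitted in both directions.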

[8] = read-out: Protein phosphatase 2A (PPP2R4), PTPA (gene 5524); experiment: LTEA_HepaRG_PPP2R4: Life Technologies and Expression Analysis (LTEA) Assay for Protein phosphatase 2A (PPP2R4) using HepaRG (AID 2283522)
Method in brief: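 Cells were plated, cultured 48 h, switched to serum-free induction medium, then dosed for 48 h (8 points, max 100 uM, 0.5% DMSO). RNA was isolated and PPP2R4 expression measured by TaqMan qRT-PCR.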

[9] = read-out: Phosphatase and tensin (PTEN), PTEN (gene 5728); experiment: LTEA_HepaRG_PTEN: Life Technologies and Expression Analysis (LTEA) Assay for Phosphatase and tensin (PTEN) using HepaRG (AID 2283523)
Method in brief: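 HepaRG, 48 h exposure, 8-pt half-log series from 100 uM top, 0.5% DMSO vehicle, duplicates. Readout: Fluidigm qRT-PCR of PTEN transcript; housekeeping normalization (ACTB, GAPDH, POLR2A). Gain or loss fitted relative to DMSO baseline.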

[10] = read-out: solute carrier (SLC22A1), SLC22A1 (gene 6580); experiment: LTEA_HepaRG_SLC22A1: Life Technologies and Expression Analysis (LTEA) Assay for solute carrier (SLC22A1) using HepaRG (AID 2283524);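 on AC50: differentiated human HepaRG liver cells in serum-free induction medium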
Method in brief: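 qRT-PCR readout (TaqMan, Fluidigm arrays) of SLC22A1 transcript, normalized to three housekeeping genes; bidirectional curve fit relative to 0.5% DMSO vehicle. Differentiated human HepaRG cells, 48 h chemical exposure, top concentration 100 uM, half-log steps, eight points.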

[11] = read-out: Pyruvate Dehydrogenase Kinase 4 (PDK4), PDK4 (gene 5166); experiment: LTEA_HepaRG_PDK4: Life Technologies and Expression Analysis (LTEA) Assay for Pyruvate Dehydrogenase Kinase 4 (PDK4) using HepaRG (AID 2283525)
Method in brief: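 HepaRG (human liver line), 48 h chemical exposure, 8-pt half-log CRC top 100 uM, 0.5% DMSO vehicle, duplicates. Readout: TaqMan qRT-PCR of PDK4 mRNA, housekeeping-normalized; gain/loss fit relative to DMSO baseline.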

[12] = read-out: NAD(P)H dehydrogenase [quinone] 1 (NQO1), NQO1 (gene 1728); experiment: LTEA_HepaRG_NQO1: Life Technologies and Expression Analysis (LTEA) Assay for NAD(P)H dehydrogenase [quinone] 1 (NQO1) using HepaRG (AID 2283526)
Method in brief: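 Transcript induction or suppression is quantified by qRT-PCR in human HepaRG liver cells dosed for 48 hours. Eight half-log concentrations topping at 100 uM are used, with 0.5% DMSO as vehicle and baseline.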

[13] = read-out: Nuclear factor erythroid 2-related factor 2 (Homo sapiens) (UniProt Q16236); experiment: LTEA_HepaRG_NFE2L2: Life Technologies and Expression Analysis (LTEA) Assay for Nuclear factor erythroid 2-related factor 2 (NFE2L2) Transcription Factor using HepaRG (AID 2283527);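 further: TaqMan qRT-PCR transcript level normalised to ACTB GAPDH and POLR2A housekeeping genes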
Method in brief: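 HepaRG, 48 h dosing, 8-pt half-log series from 100 uM in 0.5% DMSO, duplicates. Read-out: NFE2L2 mRNA by qRT-PCR (ACTB/GAPDH/POLR2A normalization). Bidirectional curve fit vs DMSO baseline.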

[14] = read-out: succinate dehydrogenase complex iron sulfur subunit B (SDHB), SDHB (gene 6390); experiment: LTEA_HepaRG_SDHB: Life Technologies and Expression Analysis (LTEA) Assay for succinate dehydrogenase complex iron sulfur subunit B (SDHB) using HepaRG (AID 2283528)
Method in brief: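 Readout is SDHB transcript level by qRT-PCR, normalised to three housekeeping genes and fitted bidirectionally against 0.5% DMSO vehicle. Human HepaRG cells were treated for 48 h at up to 100 uM.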

[15] = read-out: Signal transducer and activator of transcription 3 (Homo sapiens) (UniProt P40763); experiment: LTEA_HepaRG_STAT3: Life Technologies and Expression Analysis (LTEA) Assay for Signal transducer and activator of transcription (STAT3) using HepaRG (AID 2283529)
Method in brief: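 HepaRG, 48 h exposure, 8-pt half-log series (top 100 uM), 0.5% DMSO vehicle, duplicates. Readout: STAT3 transcript by Fluidigm qRT-PCR, housekeeping-normalized; bidirectional fit vs DMSO baseline.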

[16] = read-out: solute carrier (SLCO1B1), SLCO1B1 (gene 10599); experiment: LTEA_HepaRG_SLCO1B1: Life Technologies and Expression Analysis (LTEA) Assay for solute carrier (SLCO1B1) using HepaRG (AID 2283530)
Method in brief: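 SLCO1B1 transcript read by qRT-PCR (Fluidigm arrays), normalized to three housekeeping genes, after 48 h chemical exposure of HepaRG cells; bidirectional concentration-response fitting versus 0.5% DMSO baseline. Eight-point half-log series, maximum 100 uM.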

[17] = read-out: sulfotransferase 2A1 (SULT2A1), SULT2A1 (gene 6822); experiment: LTEA_HepaRG_SULT2A1: Life Technologies and Expression Analysis (LTEA) Assay for sulfotransferase 2A1 (SULT2A1) using HepaRG (AID 2283531)
Method in brief: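 HepaRG, 48 h chemical exposure, 8-pt half-log curve from 100 uM in 0.5% DMSO, duplicates. Readout: TaqMan qRT-PCR of SULT2A1 mRNA, housekeeping-normalized. Bidirectional fit vs DMSO baseline.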

[18] = read-out: Transforming Growth Factor (TGFA), TGFA (gene 7039); experiment: LTEA_HepaRG_TGFA: Life Technologies and Expression Analysis (LTEA) Assay for Transforming Growth Factor (TGFA) using HepaRG (AID 2283532)
Method in brief: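 qRT-PCR read-out of TGFA transcript, normalized to three housekeeping genes, fitted bidirectionally against 0.5% DMSO baseline. Human HepaRG cultures received chemicals for 48 h at eight half-log concentrations, top 100 uM.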

[19] = read-out: Nuclear factor NF-kappa-B p105 subunit (Homo sapiens) (UniProt P19838); experiment: LTEA_HepaRG_NFKB1: Life Technologies and Expression Analysis (LTEA) Assay for Nuclear Factor Kappa B Subunit 1 (NFKB1) using HepaRG (AID 2283521);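 further: differentiated human HepaRG liver cells in serum-free induction medium; TaqMan qRT-PCR transcript normalised to ACTB GAPDH and POLR2A housekeeping genes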
Method in brief: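 HepaRG, 48 h exposure; 8-pt half-log series from 100 uM in 0.5% DMSO; duplicates. Readout: NFKB1 mRNA by qRT-PCR (Fluidigm arrays), housekeeping-normalized. Gain/loss fit vs DMSO baseline.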

Nuclear factor erythroid 2-related factor 2 (Homo sapiens), sequence (Q16236 whole entry, looked up): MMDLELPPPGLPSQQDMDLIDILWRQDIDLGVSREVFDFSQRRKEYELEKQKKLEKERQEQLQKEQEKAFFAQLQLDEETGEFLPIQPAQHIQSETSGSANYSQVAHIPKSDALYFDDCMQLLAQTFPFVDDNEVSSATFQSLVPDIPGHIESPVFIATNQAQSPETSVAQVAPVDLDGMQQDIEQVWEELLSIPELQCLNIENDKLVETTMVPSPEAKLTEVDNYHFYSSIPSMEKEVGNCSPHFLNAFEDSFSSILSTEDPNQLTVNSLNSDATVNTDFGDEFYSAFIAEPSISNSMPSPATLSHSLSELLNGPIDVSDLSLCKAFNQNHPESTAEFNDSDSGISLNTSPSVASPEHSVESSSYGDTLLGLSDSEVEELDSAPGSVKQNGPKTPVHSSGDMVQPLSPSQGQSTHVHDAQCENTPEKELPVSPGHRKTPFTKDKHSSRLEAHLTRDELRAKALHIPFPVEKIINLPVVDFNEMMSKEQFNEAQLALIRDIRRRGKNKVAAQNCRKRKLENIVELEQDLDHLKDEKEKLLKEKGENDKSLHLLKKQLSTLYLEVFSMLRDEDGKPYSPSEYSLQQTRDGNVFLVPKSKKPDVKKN
Signal transducer and activator of transcription 3 (Homo sapiens), sequence (P40763 whole entry, looked up): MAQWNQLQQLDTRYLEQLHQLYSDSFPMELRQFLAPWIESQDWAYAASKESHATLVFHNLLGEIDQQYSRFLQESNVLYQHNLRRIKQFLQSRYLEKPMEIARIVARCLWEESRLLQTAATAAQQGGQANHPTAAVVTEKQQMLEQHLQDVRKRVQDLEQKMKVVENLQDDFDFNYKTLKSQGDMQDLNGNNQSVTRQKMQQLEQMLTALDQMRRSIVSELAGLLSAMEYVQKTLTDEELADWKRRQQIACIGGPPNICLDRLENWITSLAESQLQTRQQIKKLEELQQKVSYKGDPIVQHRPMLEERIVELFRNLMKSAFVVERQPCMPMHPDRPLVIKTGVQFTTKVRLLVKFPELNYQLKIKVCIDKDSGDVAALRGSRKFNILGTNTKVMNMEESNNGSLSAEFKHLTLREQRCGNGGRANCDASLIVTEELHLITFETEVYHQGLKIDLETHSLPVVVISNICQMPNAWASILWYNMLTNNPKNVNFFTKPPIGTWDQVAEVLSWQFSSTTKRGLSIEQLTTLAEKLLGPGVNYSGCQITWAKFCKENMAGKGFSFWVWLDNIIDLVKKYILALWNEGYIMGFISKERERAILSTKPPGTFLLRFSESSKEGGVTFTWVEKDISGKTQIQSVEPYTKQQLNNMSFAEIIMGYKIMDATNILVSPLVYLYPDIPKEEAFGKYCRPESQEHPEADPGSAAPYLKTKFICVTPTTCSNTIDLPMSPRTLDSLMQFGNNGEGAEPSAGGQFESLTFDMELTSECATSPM
Nuclear factor NF-kappa-B p105 subunit (Homo sapiens), sequence (P19838 whole entry, looked up): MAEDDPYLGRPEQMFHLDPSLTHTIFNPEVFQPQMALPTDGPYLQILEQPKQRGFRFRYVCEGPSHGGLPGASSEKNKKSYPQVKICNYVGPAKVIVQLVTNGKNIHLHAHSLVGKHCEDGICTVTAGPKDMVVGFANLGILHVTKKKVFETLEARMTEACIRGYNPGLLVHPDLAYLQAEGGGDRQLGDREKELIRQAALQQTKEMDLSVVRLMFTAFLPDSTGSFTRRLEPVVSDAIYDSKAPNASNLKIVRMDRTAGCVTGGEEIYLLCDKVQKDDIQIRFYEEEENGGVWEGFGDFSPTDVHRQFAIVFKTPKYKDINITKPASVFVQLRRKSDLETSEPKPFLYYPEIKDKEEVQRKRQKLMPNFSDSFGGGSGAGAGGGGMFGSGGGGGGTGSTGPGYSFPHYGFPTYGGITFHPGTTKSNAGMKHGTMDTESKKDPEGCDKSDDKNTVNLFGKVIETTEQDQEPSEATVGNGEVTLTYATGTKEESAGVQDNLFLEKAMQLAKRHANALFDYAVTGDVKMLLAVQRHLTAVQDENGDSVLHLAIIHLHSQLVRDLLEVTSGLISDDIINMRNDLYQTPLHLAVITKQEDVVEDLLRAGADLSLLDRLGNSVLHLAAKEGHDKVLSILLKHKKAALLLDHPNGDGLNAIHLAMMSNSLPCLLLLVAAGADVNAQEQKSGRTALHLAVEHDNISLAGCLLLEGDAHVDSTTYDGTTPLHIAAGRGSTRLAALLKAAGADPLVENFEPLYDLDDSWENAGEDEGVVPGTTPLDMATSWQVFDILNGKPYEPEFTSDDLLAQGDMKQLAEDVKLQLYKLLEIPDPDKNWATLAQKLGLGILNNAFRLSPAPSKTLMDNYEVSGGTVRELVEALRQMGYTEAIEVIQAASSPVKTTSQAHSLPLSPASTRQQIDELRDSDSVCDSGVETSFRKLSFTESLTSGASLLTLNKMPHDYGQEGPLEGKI

## CNCc1ccc(NC(=O)c2c[nH]c3c2C(=O)CCC3)cc1
[1]
  outcome: inactive
[2]
  outcome: inactive
[3]
  outcome: inactive
[4]
  outcome: inactive
[5]
  outcome: inactive
MYC, MYC (gene 4609)
  outcome: inactive
[6]
  outcome: inactive
[7]
  outcome: inactive
[8]
  outcome: inactive
[9]
  outcome: inactive
[10]
  outcome: inactive
[11]
  outcome: inactive
[12]
  outcome: inactive
[13]
  outcome: inactive
[14]
  outcome: inactive
[15]
  outcome: inactive
[16]
  outcome: inactive
[17]
  outcome: inactive
[18]
  outcome: inactive

## CC/C(=C\C(=N/O)C(N)=O)C(C)[N+](=O)[O-] (configuration not stated)
[1]
  outcome: inactive
[2]
  outcome: inactive
[3]
  outcome: inactive
[4]
  outcome: inactive
[5]
  outcome: inactive
MYC, MYC (gene 4609)
  outcome: inactive
[6]
  outcome: inactive
[7]
  outcome: inactive
[8]
  outcome: inactive
[9]
  outcome: inactive
[10]
  outcome: inactive
[11]
  outcome: inactive
[12]
  outcome: inactive
[13]
  outcome: inactive
[14]
  outcome: inactive
[15]
  outcome: inactive
[16]
  outcome: inactive
[17]
  outcome: inactive
[18]
  outcome: inactive

## CCCCCCCCCCCCCCCO
[1]
  outcome: inactive
[2]
  outcome: inactive
[3]
  outcome: inactive
[4]
  outcome: inactive
[5]
  outcome: inactive
MYC, MYC (gene 4609)
  outcome: inactive
[6]
  outcome: inactive
[7]
  outcome: inactive
[8]
  outcome: inactive
[9]
  outcome: inactive
[10]
  outcome: inactive
[11]
  outcome: inactive
[12]
  outcome: inactive
[13]
  outcome: inactive
[14]
  outcome: inactive
[15]
  outcome: inactive
[17]
  outcome: inactive
[18]
  outcome: inactive

## CN(C)c1ccc(N=NS(=O)(=O)O)cc1
[1]
  outcome: inactive
[2]
  outcome: inactive
[3]
  outcome: inactive
[4]
  outcome: inactive
[5]
  outcome: inactive
MYC, MYC (gene 4609)
  outcome: inactive
[6]
  outcome: inactive
[7]
  outcome: inactive
[8]
  outcome: inactive
[9]
  outcome: inactive
[10]
  AC50: 20.5 µM (active)
[11]
  outcome: inactive
[12]
  outcome: inactive
[13]
  outcome: inactive
[14]
  outcome: inactive
[15]
  AC50: 0.717 µM (active)
[16]
  outcome: inactive
[17]
  outcome: inactive
[18]
  outcome: inactive

## CC(=O)OC[C@H]1O[C@@](COC(C)=O)(O[C@H]2O[C@H](COC(C)=O)[C@@H](OC(C)=O)[C@H](OC(C)=O)[C@H]2OC(C)=O)[C@@H](OC(C)=O)[C@@H]1OC(C)=O
[1]
  outcome: inactive
[2]
  outcome: inactive
[3]
  outcome: inactive
[4]
  outcome: inactive
[5]
  outcome: inactive
MYC, MYC (gene 4609)
  outcome: inactive
[6]
  outcome: inactive
[7]
  outcome: inactive
[8]
  outcome: inactive
[9]
  outcome: inactive
[10]
  outcome: inactive
[11]
  outcome: inactive
[12]
  outcome: inactive
[13]
  outcome: inactive
[14]
  outcome: inactive
[15]
  outcome: inactive
[16]
  outcome: inactive
[17]
  outcome: inactive
[18]
  outcome: inactive

## CC(C)c1cccc(C(C)C)c1N1C(=O)c2ccc(O)cc2C1=O
[1]
  outcome: inactive
[3]
  AC50: 83.4 µM (active)
[4]
  AC50: 93.6 µM (active)
[5]
  AC50: 89.9 µM (active)
MYC, MYC (gene 4609)
  AC50: 50 µM (active)
[6]
  AC50: 93.4 µM (active)
[7]
  AC50: 76.8 µM (active)
[19]
  outcome: inactive
[8]
  outcome: inactive
[9]
  outcome: inactive
[10]
  AC50: 91.4 µM (active)
[11]
  outcome: inactive
[12]
  outcome: inactive
[13]
  outcome: inactive
[14]
  AC50: 50 µM (active)
[15]
  outcome: inactive
[16]
  outcome: inactive
[17]
  outcome: inactive
[18]
  outcome: inactive

## Cc1ccc(N)cc1O
[1]
  outcome: inactive
[2]
  outcome: inactive
[3]
  AC50: 31.8 µM (active)
[4]
  outcome: inactive
[5]
  outcome: inactive
MYC, MYC (gene 4609)
  outcome: inactive
[6]
  outcome: inactive
[7]
  outcome: inactive
[8]
  outcome: inactive
[9]
  outcome: inactive
[10]
  outcome: inactive
[11]
  outcome: inactive
[12]
  outcome: inactive
[13]
  outcome: inactive
[14]
  outcome: inactive
[15]
  outcome: inactive
[16]
  outcome: inactive
[17]
  outcome: inactive
[18]
  outcome: inactive
